PubChem BioAssay (Tox21)
Results filed as inconclusive are left out. Activity calls are given as the source filed them. Unless noted, the call rests on the fitted dose curve.

How the values were obtained:
[1] = Nuclear factor erythroid 2-related factor 2/antioxidant responsive element (Nrf2/ARE) small molecule agonists: qHTS cell viability counter screen in human keratinocytes (AID 1919968; active means well fitted curve in the direction sought with a large enough effect in the repeat runs; an effect the other way counts as inactive or inconclusive; further: nearly all actives have a fitted effect of over 55% in size)
Procedure, shortened: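 Measured as CellTiter-Fluor fluorescence, this readout tracks cytotoxicity in the same wells as the ARE-luciferase screen. HaCaT reporter cells (1,500/well) received compounds after a 5 h pre-incubation and were exposed for 23 h.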

[2] = Nuclear factor erythroid 2-related factor 2/antioxidant responsive element (Nrf2/ARE) small molecule agonists: luciferase reporter gene qHTS assay in human keratinocytes (AID 1919969); further: nearly all actives have a fitted effect of over 35% in size
[3] = target: Gonadotropin-releasing hormone receptor (Homo sapiens) (UniProt P30968); experiment: Human gonadotropin-releasing hormone receptor (GnRHR) small molecule agonists, calcium flux assay in GnRHR-HEK293 cells (AID 1920063); further: nearly all actives have a fitted effect of over 35% in size
Procedure, shortened: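 Fluorescence kinetics (480 nm excitation, 540 nm emission; 3 min, 1 s steps) report calcium mobilisation in human GnRHR-HEK293 cells in agonist mode. Dye incubation: 1 h, 37 C.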

[4] = target: KiSS-1 receptor (Homo sapiens) (UniProt Q969F8); experiment: Human kisspeptin (KISS1R) small molecule agonists, calcium flux assay in KISS1R-HEK293 cells (AID 1920064; active means well fitted curve in the direction sought with a large enough effect in the repeat runs; an effect the other way counts as inactive or inconclusive)
Procedure, shortened: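 Measures KISS1R agonism through calcium-sensitive dye fluorescence in stably transfected HEK293 cells, read for 3 min after pin-tool compound delivery; 15-point titrations in triplicate.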

[5] = G protein-coupled receptor (GPCR) small molecule agonists, calcium flux assay: HEK293 wild type cell line counter screen (AID 1920065)
Procedure, shortened: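 Readout: fluorescence at 480 nm excitation/540 nm emission, sampled at 1 s intervals for 3 min. Cells had been cultured 18 h, then dye-loaded 1 h at 37 C before compound or ATP addition.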

[6] = p53 small molecule agonists, cell-based qHTS assay with human liver microsomes (AID 1963577);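 further: p53 response element beta-lactamase reporter cells with liver microsomes plus NADPH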
Procedure, shortened: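 16 h, 37 C exposure of p53RE-bla cells to compounds with human liver microsomes and NADPH (0.5 mg/mL final each); detection via LiveBLAzer mixture, 2 h dark at room temperature.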

[7] = p53 small molecule agonists, cell-based qHTS assay with rat liver microsomes (AID 1963578)
Procedure, shortened: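 With rat liver microsomes and NADPH present (0.5 mg/mL final each), p53RE-bla cells are treated with compound for 16 h at 37 C. LiveBLAzer detection mixture is then applied for 2 h at room temperature in the dark.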

[8] = p53 small molecule agonists, cell-based qHTS assay with human liver microsomes: qHTS cell viability counter screen (AID 1963579); further: nearly all actives have a fitted effect of over 45% in size
Procedure, shortened: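 In this multiplexed counter screen, the reporter plates were subsequently treated with CellTiter-Glo so that cell viability, reflected by luminescence, could be recorded for p53RE-bla cells dosed 16 h with compounds under microsomal activation (HLM and NADPH).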

[9] = p53 small molecule agonists, cell-based qHTS assay with rat liver microsomes: qHTS cell viability counter screen (AID 1963580); further: nearly all actives have a fitted effect of over 45% in size
Procedure, shortened: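 In HCT-116 cells carrying a p53 response element-bla reporter, compounds were metabolically activated in situ by rat liver microsomes with NADPH over 16 h. Cell ATP content then served as the cytotoxicity measure.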

[10] = p53 small molecule agonists, cell-based qHTS assay: qHTS cell viability counter screen (AID 1963581); further: nearly all actives have a fitted effect of over 45% in size
Procedure, shortened: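 In the same plates used for the p53 bla reporter, HCT-116 cells given compounds for 16 h at 37 C received CellTiter-Glo; luminescence was recorded 30 min later at room temperature.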

[11] = p53 small molecule agonists, cell-based qHTS assay (AID 1963582; active means well fitted activation curve with a large enough effect in the signal ratio in the repeat runs, not every such curve was filed as active; the % refers to the signal ratio)
Procedure, shortened: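 Compounds are pin-transferred in DMSO onto p53RE-bla cells and incubated 16 h at 37 C. The B/G FRET beta-lactamase substrate is then applied for 2 h at RT and fluorescence recorded.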

[12] = target: 5-hydroxytryptamine receptor 2A (Homo sapiens) (UniProt P28223); experiment: 5-hydroxytryptamine receptor 2A (HTR2A) small molecule antagonists, cell-based qHTS assay (AID 1963586); further: nearly all actives have a fitted effect of over 45% in size
Procedure, shortened: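 Antagonist-mode intracellular calcium assay: DOI (4 nM) added after 5 min compound pre-incubation at room temperature to dye-loaded HTR2A-CHO cells. Fluorescence followed for 3 min, sampled every second.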

[13] = target: 5-hydroxytryptamine receptor 2A (Homo sapiens) (UniProt P28223); experiment: 5-hydroxytryptamine receptor 2A (HTR2A) small molecule agonists, cell-based qHTS assay (AID 1963587); further: nearly all actives have a fitted effect of over 30% in size
Procedure, shortened: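 HTR2A-CHO cells, plated 18 h at 37 C/5% CO2, dye-loaded 1 h at 37 C; compounds in DMSO added by pin tool (agonist mode). Intracellular calcium flux read as kinetic fluorescence on FDSS over 2 min at 1 s intervals.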

[14] = target: Muscarinic acetylcholine receptor M1 (Homo sapiens) (UniProt P11229); experiment: Cholinergic receptor muscarinic 1 (CHRM1) small molecule antagonists, cell-based qHTS assay (AID 1963588); further: nearly all actives have a fitted effect of over 40% in size
Procedure, shortened: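 CHRM1-CHO calcium-flux assay, antagonist mode. Cells were seeded 18 h, dye-loaded 1 h at 37 C and given compound for 5 min at RT, then acetylcholine was added at 50nM. FDSS fluorescence was read 3 min; 15 concentrations, three runs.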

[15] = target: Muscarinic acetylcholine receptor M1 (Homo sapiens) (UniProt P11229); experiment: Cholinergic receptor muscarinic 1 (CHRM1) small molecule agonists, cell-based qHTS assay (AID 1963589); further: nearly all actives have a fitted effect of over 35% in size
Procedure, shortened: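 Each compound was tested at 15 concentrations across three independent runs on dye-loaded CHO cells stably expressing human CHRM1, reading intracellular calcium fluorescence kinetically at 1 sec intervals.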

[16] = cAMP Responsive Elements (CRE) small molecule agonists, cell-based qHTS assay (AID 1963590)
Procedure, shortened: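 Cell line: CRE-bla HEK 293T; medium DMEM/10% dialyzed FBS/0.1 mM NEAA/1 mM pyruvate/25 mM HEPES; 3 h compound exposure; beta-lactamase FRET readout after 2 h substrate loading at RT.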

[17] = cAMP Responsive Elements (CRE) small molecule antagonists, cell-based qHTS assay (AID 1963591; active means well fitted inhibition curve with a large enough effect in the signal ratio in the repeat runs, not every such curve was filed as active; the % refers to the signal ratio)
Procedure, shortened: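 Inhibition of NKH477-driven (0.25 uM final) CRE-beta-lactamase signal in HEK293T cells, 3 h compound exposure at 37 °C, detected by FRET substrate fluorescence.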

[18] = target: Beta-2 adrenergic receptor (Homo sapiens) (UniProt P07550); experiment: Adrenergic beta2 receptor (ADRB2) small molecule antagonists, cell-based qHTS assay (AID 1963592); further: series mostly up to about 92 µM; nearly all actives have a fitted effect of over 50% in size
Procedure, shortened: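 Cells (CHO, stable ADRB2 overexpression) incubated 18-20hr at 37C; compounds added from DMSO; agonist mix (1nM isoproterenol, 100uM IBMX, 25uM Ro-20-1724) added; 0.5hr RT; d2-cAMP and anti-cAMP-cryptate added; 1hr RT; 665/615 nm read.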

[19] = target: D(2) dopamine receptor (Homo sapiens) (UniProt P14416); experiment: Dopamine D2 receptor (DRD2) small molecule agonists, cell-based qHTS assay (AID 1963594); further: nearly all actives have a fitted effect of over 35% in size
Procedure, shortened: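 HEK293 cells stably expressing DRD2 were cultured 24 h at 37 C, then given Ro20-1724 (0.1 mM final) and compounds for 10 min at room temperature. NKH477 (200nM) was then added for 30 min. cAMP was read by HTRF.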

[20] = target: D(2) dopamine receptor (Homo sapiens) (UniProt P14416); experiment: Dopamine D2 receptor (DRD2) small molecule antagonists, cell-based qHTS assay (AID 1963595; active means well fitted inhibition curve with a large enough effect in the signal ratio in the repeat runs, with a control signal flat; the % refers to the signal ratio)
Procedure, shortened: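 Readout: HTRF cAMP, cAMP-d2 competing with cellular cAMP for anti-cAMP cryptate, read after 1 h. Cells: DRD2-HEK293. Conditions: 0.1 mM Ro20-1724, 12 nM quinpirole, 200 nM NKH477, 30 min RT.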

Measured: Potency

Chain of Gonadotropin-releasing hormone receptor (Homo sapiens) (P30968 whole entry, looked up): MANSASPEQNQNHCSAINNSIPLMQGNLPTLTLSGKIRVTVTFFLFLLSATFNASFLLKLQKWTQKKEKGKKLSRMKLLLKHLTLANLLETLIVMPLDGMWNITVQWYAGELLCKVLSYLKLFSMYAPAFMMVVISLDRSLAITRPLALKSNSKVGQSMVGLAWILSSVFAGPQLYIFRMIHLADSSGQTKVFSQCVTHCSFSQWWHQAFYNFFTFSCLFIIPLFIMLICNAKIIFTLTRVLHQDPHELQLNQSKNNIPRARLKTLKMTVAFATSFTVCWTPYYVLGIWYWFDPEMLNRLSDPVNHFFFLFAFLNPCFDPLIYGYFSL
Chain of 5-hydroxytryptamine receptor 2A (Homo sapiens) (P28223 whole entry, looked up): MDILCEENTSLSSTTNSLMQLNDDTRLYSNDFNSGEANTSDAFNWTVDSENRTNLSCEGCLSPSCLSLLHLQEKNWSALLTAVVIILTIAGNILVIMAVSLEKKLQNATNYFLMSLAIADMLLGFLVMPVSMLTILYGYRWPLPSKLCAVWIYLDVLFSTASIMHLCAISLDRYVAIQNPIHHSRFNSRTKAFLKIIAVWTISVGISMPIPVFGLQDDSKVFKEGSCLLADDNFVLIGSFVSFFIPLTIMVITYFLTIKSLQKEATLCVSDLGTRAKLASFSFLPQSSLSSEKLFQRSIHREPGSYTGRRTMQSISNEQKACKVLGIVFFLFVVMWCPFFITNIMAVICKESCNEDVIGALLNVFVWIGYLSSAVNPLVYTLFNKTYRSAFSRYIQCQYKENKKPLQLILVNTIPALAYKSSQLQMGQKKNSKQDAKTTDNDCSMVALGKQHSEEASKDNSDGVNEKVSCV
Chain of Beta-2 adrenergic receptor (Homo sapiens) (P07550 whole entry, looked up): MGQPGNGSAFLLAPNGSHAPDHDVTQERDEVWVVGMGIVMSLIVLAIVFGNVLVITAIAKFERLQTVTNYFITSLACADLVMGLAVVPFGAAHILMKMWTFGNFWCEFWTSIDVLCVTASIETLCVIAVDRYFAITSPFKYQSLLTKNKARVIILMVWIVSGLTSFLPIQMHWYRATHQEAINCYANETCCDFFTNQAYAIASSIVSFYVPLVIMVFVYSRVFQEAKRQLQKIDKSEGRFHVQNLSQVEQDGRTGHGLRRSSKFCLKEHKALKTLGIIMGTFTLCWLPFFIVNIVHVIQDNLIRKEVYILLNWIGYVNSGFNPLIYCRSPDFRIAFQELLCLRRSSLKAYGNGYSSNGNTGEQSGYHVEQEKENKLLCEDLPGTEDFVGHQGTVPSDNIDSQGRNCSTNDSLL
Chain of Muscarinic acetylcholine receptor M1 (Homo sapiens) (P11229 whole entry, looked up): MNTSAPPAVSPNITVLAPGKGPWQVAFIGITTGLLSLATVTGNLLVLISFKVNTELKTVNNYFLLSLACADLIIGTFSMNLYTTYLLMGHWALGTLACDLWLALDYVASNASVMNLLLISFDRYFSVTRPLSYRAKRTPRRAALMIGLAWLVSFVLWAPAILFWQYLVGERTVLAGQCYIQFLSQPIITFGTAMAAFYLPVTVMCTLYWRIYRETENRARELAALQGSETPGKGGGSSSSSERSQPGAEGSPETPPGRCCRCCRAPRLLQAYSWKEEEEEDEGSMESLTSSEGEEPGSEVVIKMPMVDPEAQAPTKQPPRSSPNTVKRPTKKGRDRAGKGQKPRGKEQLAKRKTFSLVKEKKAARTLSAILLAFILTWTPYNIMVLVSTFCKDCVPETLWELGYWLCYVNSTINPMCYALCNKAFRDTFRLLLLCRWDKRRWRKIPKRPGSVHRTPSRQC
Chain of KiSS-1 receptor (Homo sapiens) (Q969F8 whole entry, looked up): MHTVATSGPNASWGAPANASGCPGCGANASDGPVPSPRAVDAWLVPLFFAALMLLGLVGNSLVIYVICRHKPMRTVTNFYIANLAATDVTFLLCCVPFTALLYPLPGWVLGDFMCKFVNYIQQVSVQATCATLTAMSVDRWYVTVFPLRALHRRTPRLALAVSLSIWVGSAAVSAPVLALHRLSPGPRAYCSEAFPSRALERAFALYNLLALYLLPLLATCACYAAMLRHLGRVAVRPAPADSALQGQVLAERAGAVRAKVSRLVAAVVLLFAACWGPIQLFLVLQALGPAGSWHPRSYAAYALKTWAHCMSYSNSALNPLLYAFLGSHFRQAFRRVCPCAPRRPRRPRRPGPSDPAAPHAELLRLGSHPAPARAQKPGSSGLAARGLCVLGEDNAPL
Chain of D(2) dopamine receptor (Homo sapiens) (P14416 whole entry, looked up): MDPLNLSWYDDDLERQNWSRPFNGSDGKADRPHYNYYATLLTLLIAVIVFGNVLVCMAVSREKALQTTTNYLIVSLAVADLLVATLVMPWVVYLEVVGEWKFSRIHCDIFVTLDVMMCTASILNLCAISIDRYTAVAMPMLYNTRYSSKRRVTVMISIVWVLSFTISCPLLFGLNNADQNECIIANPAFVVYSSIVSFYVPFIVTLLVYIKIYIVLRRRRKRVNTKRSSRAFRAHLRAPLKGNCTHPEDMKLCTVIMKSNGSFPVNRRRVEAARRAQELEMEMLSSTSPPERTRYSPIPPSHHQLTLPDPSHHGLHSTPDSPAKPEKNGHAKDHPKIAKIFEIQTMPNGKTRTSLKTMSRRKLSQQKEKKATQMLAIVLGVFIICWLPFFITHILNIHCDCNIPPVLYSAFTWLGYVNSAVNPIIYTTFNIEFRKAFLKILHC

COc1ccc(NS(=O)(=O)c2ccc(N)cc2)nn1
inactive: [1] | [2] | [3] | [4] | [5] | [6] | [7] | [8] | [9] | [10] | [11] | [12] | [13] | [14] | [15] | [16] | [17] | [18] | [19] | [20]

CCC(C)C(=O)OC (centres undefined)
inactive: [1] | [2] | [3] | [4] | [5] | [6] | [7] | [8] | [9] | [10] | [11] | [12] | [13] | [14] | [15] | [16] | [17] | [18] | [19] | [20]

CC(C)CCCC(=O)O
inactive: [1] | [2] | [3] | [4] | [5] | [6] | [7] | [8] | [9] | [10] | [11] | [12] | [13] | [14] | [15] | [16] | [17] | [18] | [19] | [20]

Clc1cc(Cl)nc(Cl)n1
inactive: [1] | [2] | [3] | [4] | [5] | [6] | [7] | [8] | [9] | [10] | [11] | [12] | [13] | [14] | [15] | [16] | [17] | [18] | [20]

CCc1cccc(C)c1N(C(=O)CS(=O)(=O)O)C(C)COC (centres undefined)
inactive: [1] | [2] | [3] | [4] | [5] | [6] | [7] | [8] | [9] | [10] | [11] | [12] | [13] | [14] | [15] | [16] | [17] | [18] | [19] | [20]

CCN(CC)C(C)=O
inactive: [1] | [2] | [3] | [4] | [5] | [6] | [7] | [8] | [9] | [10] | [11] | [12] | [13] | [14] | [15] | [16] | [17] | [18] | [19] | [20]

CCOC(=O)C(C)O (centres undefined)
inactive: [1] | [2] | [3] | [4] | [5] | [6] | [7] | [8] | [9] | [10] | [11] | [12] | [13] | [14] | [15] | [16] | [17] | [18] | [19] | [20]

Nc1cc(C(=O)O)ccc1Cl
inactive: [1] | [2] | [3] | [4] | [5] | [6] | [7] | [8] | [9] | [10] | [11] | [12] | [13] | [14] | [15] | [16] | [17] | [18] | [19] | [20]

CC(O)CN(CCCN(C)C)CCCN(C)C (centres undefined)
inactive: [1] | [2] | [3] | [4] | [5] | [6] | [7] | [8] | [9] | [10] | [11] | [12] | [13] | [14] | [15] | [16] | [17] | [18] | [19] | [20]

CCC(=O)c1cccc(Cl)c1
inactive: [1] | [2] | [3] | [4] | [5] | [6] | [7] | [8] | [9] | [10] | [11] | [12] | [13] | [14] | [15] | [16] | [17] | [18] | [19] | [20]

CCCCOCC(C)O (centres undefined)
inactive: [1] | [2] | [3] | [4] | [5] | [6] | [7] | [8] | [9] | [10] | [11] | [12] | [13] | [14] | [15] | [16] | [17] | [18] | [19] | [20]

CCc1cccc(CC)c1NC(=O)CN(CC(=O)O)CC(=O)O
inactive: [1] | [2] | [3] | [4] | [5] | [6] | [7] | [8] | [9] | [10] | [11] | [12] | [13] | [14] | [15] | [16] | [17] | [18] | [19] | [20]

CCCCCCn1c(=O)c2c(ncn2C)n(C)c1=O
inactive: [1] | [2] | [3] | [4] | [5] | [6] | [7] | [8] | [9] | [10] | [11] | [12] | [13] | [14] | [15] | [16] | [17] | [18] | [19] | [20]
